# Source: the supplement of paper PMC7726561
# Target: HLA-C*04:01
# Experiment: thermal melting temperature (Tm) of peptide-HLA complex; higher = more thermostable pHLA complex
# Experimental: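 Endogenous HLA-C*04:01 ligands were detected in the thermostability assays of both the C1R-A*02:01 and C1R-B*07:02 lines. Lysates were heated 10 min at 37-73 °C and pHLA immunoprecipitated with W6/32. Peptides were quantified by DIA-MS and Tm was taken from a logistic sigmoid fit.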
Sequence,thermal melting temperature (C1R-A*02:01) [°C],thermal melting temperature (C1R-B*07:02) [°C]
TYDYAKTIL,49,46.9
SFDETVTHF,58.6,59.8
FFDSQGQVLL,51,53.6
SYDHVELTF,51.3,51.9
MLDPLEVHL,47.2,52.5
FTDEESRVF,48.1,46.7
KADGVPVYL,56.5,57.1
HFDLSVIEL,57.1,60.5
IYDEAISSF,58.9,62.7
VFHVQQTEM,53.8,54.5
ILDPHVVLL,54.8,57.6
FLPEAPAEL,54.1,55.9
QLDPLVVEL,50,46.9
DFDMTLSRF,52.8,54.5
SFEEKPVYI,56.8,55.5
RFDSDVGEF,54.9,54.5
RFEDSPSYV,54.4,52.3
AFDASRTSF,52.4,52.8
FFDTNTSVL,55.5,59.4
SFDVSQKF,49,49.7
SFDEIHQLF,47.8,52
SFDSTVRL,52.9,54.6
VYDIAAKF,56.9,57.6
YFPELIANF,45.6,45.3

Sequence,thermal melting temperature (C1R-A*02:01) [°C],thermal melting temperature (C1R-B*07:02) [°C]
FWDGKIVLV,62.5,60.7
LYDEAIRHF,56.5,60
AFDVHLNAF,55.5,55.9
LFDDKAVEI,57.2,57.2
VYDLLKTNL,59,58.3
NYDFGPIHM,54.2,55.8
FNDTFVHV,49.3,48.5
VFDPIGHF,59.3,58.8
FFDPSLLHL,55.4,55.8
FYPPDPAQL,49.5,51.5
VFDEAIRAVL,60.2,58.8
VADPYVVIM,53.4,54.6
IFDSKVTEI,55.4,54.8
SYDLANRDF,58.3,57.8
AYDDKIYYF,56.1,55.7
NYDEALRLL,54,53
TFDVSPKAV,41.9,48.1
AFDLTEQRY,55.9,56.4
TFDASRTTF,53.4,53.5
SFDAHLTEL,53,52.9
VWDVIGRSL,53.5,51.9
GGSFDVADRMF,53.1,53.2
HFDDFVTNL,58.7,58
